Screens (PubChem BioAssay)
SW480 rerep = A quantitative high throughput screen for small molecules that induce DNA re-replication in SW480 colon adenocarcinoma cells | 340,000 compounds, 1.8% hits | Potency, µM (series often up to 46.1 µM), for the others: top-dose re-replication activation, actives largely listed as activators | SW480 DNA re-replication, Hoechst DNA content imaging, 48 h; further: potency means the concentration at half of the fitted maximal effect; % of control where 0% means no effect; nearly all actives have a fitted effect of over 55% in size
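Readout is total intensity of Hoechst-stained nuclei, excited at 405 nm and collected at 500-530 nm. Compound treatment lasted 48 hr at 37 C in 5% CO2 before staining.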
MCF10A rereplic = A quantitative high throughput screen for small molecules that induce DNA re-replication in MCF 10a normal breast cells; MCF 10A DNA re-replication, Hoechst nuclear intensity, 48 h; Potency, µM (titrated, usually from 46.1 µM), for the others: at the highest dose activity, positive = re-replication, most hits filed as activators; 350,000 compounds, 2.9% hits; AID 624296, 2012; further: potency means the concentration at half of the fitted maximal effect; % of control where 0% means no effect; nearly all actives have a fitted effect of over 50% in size
VP16 counter = VP16 counterscreen qHTS for inhibitors of ROR gamma transcriptional activity. Potency, µM (highest dose often 53.6 µM), without a hit: top-dose activity, negative = inhibition, usual class: inhibitors. Drosophila S2 Gal4-VP16 UAS-luciferase, luminescence, 20 h. 310,000 compounds, 3.5% hits;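 further: Gal4-VP16 expression switched on by copper sulfate through the metallothionein promoter; potency means the concentration at half of the fitted maximal effect; on the % scale 0 is the no-effect control and ±100 the full control effect; nearly all actives have a fitted effect of over 50% in size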
RORg inh = qHTS for inhibitors of ROR gamma transcriptional activity; Potency, µM (top dose mostly 53.6 µM), inactives show top-dose activity change, negative = inhibition, most hits filed as inhibitors; 310,000 compounds, 5.4% hits; Drosophila S2 Gal4-RORgamma UAS-luciferase reporter, 20 h; Nuclear receptor ROR-gamma (Mus musculus), P51450; further: potency means the concentration at half of the fitted maximal effect; on the % scale 0 is the no-effect control and ±100 the full control effect; nearly all actives have a fitted effect of over 60% in size
Target sequence (P51450 whole entry, looked up, the tested form may be a part): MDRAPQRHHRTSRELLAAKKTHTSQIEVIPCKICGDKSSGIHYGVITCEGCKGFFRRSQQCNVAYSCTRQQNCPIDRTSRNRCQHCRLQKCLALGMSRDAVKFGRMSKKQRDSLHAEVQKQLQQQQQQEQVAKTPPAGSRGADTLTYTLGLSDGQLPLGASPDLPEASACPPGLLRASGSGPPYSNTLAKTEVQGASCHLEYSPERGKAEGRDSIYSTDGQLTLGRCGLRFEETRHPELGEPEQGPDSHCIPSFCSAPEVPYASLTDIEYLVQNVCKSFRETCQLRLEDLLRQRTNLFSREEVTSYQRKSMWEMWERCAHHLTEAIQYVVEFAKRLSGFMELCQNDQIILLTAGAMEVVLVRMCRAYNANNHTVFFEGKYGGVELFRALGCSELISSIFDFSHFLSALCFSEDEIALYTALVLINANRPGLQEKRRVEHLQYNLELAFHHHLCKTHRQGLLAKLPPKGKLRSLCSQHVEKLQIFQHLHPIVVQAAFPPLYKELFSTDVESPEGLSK
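Stably transfected Drosophila Schneider cells are the test system, with ROR gamma fused to Gal4 and luciferase under UAS control; luminescence is read after 20 hr of 700 uM copper sulfate induction at ambient temperature.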
IL-1B inflam inh = qHTS for Inhibitors of Inflammasome Signaling: IL-1-beta AlphaLISA Primary Screen. activity change, % at 57.5 µM. AID 743279, 2014. 360,000 compounds, 4.7% hits. THP-1 LPS/ATP IL-1B secretion, AlphaLISA, 16 h; stronger effect = lower value; in the data active means activity change below about -50%; inconclusive means mostly about -30% to -49%; further: on the % scale 0 is the no-effect control and ±100 the full control effect
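THP-1 cells pretreated 1 hr with compounds (up to 57.5 uM final), then stimulated with LPS (250 ng/mL final) plus ATP (1.25 mM final); secreted IL-1B measured by AlphaLISA after 16 hr, decreased signal indicating inhibition.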
* marks the source's active call; other numbers are inactive results; i = inactive; ? = inconclusive; . = no result given; ! = a repeat was not active; [ ] = dose if it differs, or a comment. Hits are enriched below; roughly 11% of the tested compounds scored in any of these assays. Unless noted, the call rests on the fitted dose curve; in most records, active means well fitted curve in the direction sought with a large enough effect; inconclusive means small, poorly fitted or top-dose-only effect, or another doubt; inactive means no such curve, though single readings can be large; an effect the other way counts as inactive or inconclusive.

SMILES | SW480 rerep | MCF10A rereplic | VP16 counter | RORg inh | IL-1B inflam inh
N#C/C(=C(/O)c1ccc([N+](=O)[O-])s1)c1nc2ccccc2[nH]1 | ? | -5% | -25% | -40% | -17
CCc1cc2c(=O)n(Cc3ccco3)c(SCc3c(C)noc3C)nc2s1 | 2.6µM* | 3.3µM* | -61% | ? | -5
COc1ccc(Nc2nc(C)c3ccccc3n2)cc1 | -2% | 0% | -27% | ? | -24
Cc1cc(OCC(=O)Nc2ccc(F)c(F)c2)nc(C(C)C)n1 | 23µM* | ? | 16% | 9% | ?
NC(=S)N/N=C/c1cccc(Br)c1 | -4% | -7% | ? | 5.6µM* | -17
COc1cc(/C=N/Nc2nc(-c3ccc(S(=O)(=O)N(C)C)cc3)cs2)ccc1O | -3% | ? | 1% | ? | -91*
CSCC[C@H](N)C(=O)N[C@@H](CCCN=C(N)N)C(=O)N[C@@H](Cc1ccccc1)C(=O)N[C@@H](Cc1ccccc1)C(=O)N[C@H](C(=O)O)C(C)C | . | . | 4% | 0% | .
CN(C(=O)CSc1nc2ccccc2n1CCc1ccccc1)C1CCS(=O)(=O)C1 (configuration not stated) | 8% | 0% | ? | 16µM* | ?
CN(C)c1cccc2c1c(NC(=O)Nc1ccc(F)cc1F)nn2C | 10% | 2% | 7% | -3% | -53*
Cc1ccc(C(=O)NC(=S)Nc2ccc(NC(=O)c3cccc(Cl)c3)cc2)cc1 | . | ? | 10µM* | ? | 0
Cc1sc(NC(=O)Nc2ccccc2)c(C(N)=O)c1C | -4% | 1% | ? | -11% | -76*
CC(/C=N/NC(=O)CSc1nnc(SCc2ccccc2)s1)=C\c1ccco1 | -3% | ? | ? | 8% | 17
O=C(O)C1CCN(S(=O)(=O)c2cccc3nonc23)CC1 | 18% | -7% | 4% | -7% | -2
CC(C)[C@@H]1Cc2[nH]n(C)c(=O)c2[C@H](c2ccc(Cl)cc2)O1 | . | . | . | . | -2
COc1ccc(Cl)cc1-c1ccc(C(=O)O)o1 | . | . | -3%[96.6 µM] | 26%[96.6 µM] | .
COc1ccccc1Cn1c(=O)c2ccccc2n2c(SCc3csc(C)n3)nnc12 | 10% | 25% | -1% | 20% | -55*
O=C(c1ccncc1)N1CCC2(CC1)CCN(c1ccccn1)CC2 | . | . | 10% | -9% | .
CC1CCCC(C)N1C(=O)c1ccc(S(=O)(=O)NCc2ccco2)cc1 (configuration not stated) | -8% | 2% | -2% | ? | 31
O=C(Cn1nc(C(F)F)cc1C(F)F)NNC(=S)Nc1ccc([N+](=O)[O-])cc1 | 3% | -16% | ? | 10µM* | 26
O=C1/C(=C\c2cc(Br)cc(Br)c2O)SC(=S)N1Cc1ccccc1 | 8% | 9.2µM* | ? | 13µM* | -9
COc1cccc(/C=C2\SC(=S)N(CCCC(=O)Nc3cccc(C(=O)O)c3)C2=O)c1 | . | . | . | . | 24
CC(C)C[C@@H]1Cc2[nH]c(=S)[nH]c(=O)c2[C@H](C)O1 | . | . | . | . | 16
CCOC(=O)CN1C(=O)N[C@H](c2ccc(Br)cc2)C(C(C)=O)=C1C | ? | 6.5µM* | -3% | 30% | -5
O=C(Nc1ccc(F)c(Cl)c1)c1cc(C2CCCN(S(=O)(=O)c3cccc4cccnc34)C2)on1 (configuration not stated) | . | . | . | . | 3
O=C(c1ccc(S(=O)(=O)c2cccc(Cl)c2)c([N+](=O)[O-])c1)N1CCN(c2ccccn2)CC1 | 5% | ? | ? | ? | -246*
